From PubChem BioAssay
In the library only some 3.5% were active in any assay of this set; here they are far more common.
FAK blocker: FAK (human) kinase inhibition | AID 727 | Q05397 | inhibition, %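 (tested at 7 µM)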 | 0.84% of 97,000 active | biochemical FAK kinase activity assay; in the data active = inhibition above about 19%;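 note: 0% = DMSO and 100% = reference compound high control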
ERb coact inh: blocks coactivator binding to human estrogen receptor beta; Q92731; TR-FRET ER-beta LBD / SRC1-Cy5 peptide binding; receptor agonist-loaded with 1 µM estradiol; inhibition, % at 25.6 µM; 1.3% of 86,000 active;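 active = compounds whose percent inhibition of the receptor-coactivator binding signal exceeds about 50% in the single-dose screen, limit read from the data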;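 note: 0% = receptor plus peptide wells without compound and 100% = peptide-only wells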
ERa SRC1 pot: ER-alpha (human) coactivator binding potentiation; coactivator binding (% of control), % at 25.6 µM; TR-FRET ERalpha-LBD/SRC-Cy5 coactivator binding, 2 h; 100 = basal binding, no effect; 1.3% of 86,000 active; P03372; in the data active = activity above about 200%;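 note: binding measured in presence of low estradiol as agonist stimulus; 0% = peptide alone without receptor and 100% = receptor with peptide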
Mac1 fbg inh: blocks human CD11b/CD18 adhesion to fibrinogen. K562 CD11b/CD18 adhesion to fibrinogen, ATPlite luminescence; Mn2+ added to activate the integrin. inhibition, % at 10 µM. 0.54% of 93,000 active. AID 1497;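 active = primary inhibition of 50% or more at 10 µM, then 40% or more on retest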
ERa SRC1 inh: ER-alpha (human) coactivator binding inhibition; P03372; TR-FRET ER-alpha LBD / SRC-1 peptide, estradiol-bound; inhibition, % at 25.6 µM; 1.7% of 86,000 active; in the data active = inhibition above about 50%;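 note: 0% = receptor plus peptide control and 100% = peptide only without receptor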
Mac1 fbg enh: enhancers of human CD11b/CD18 binding to fibrinogen | activation, % at 10 µM | P05107+P11215 | K562 CD11b/CD18 adhesion to fibrinogen, ATPlite luminescence | 0.07% of 93,000 active;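 active = 10 µM primary screen giving 50% or more activity, confirmed by 40% or more on retest at that dose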
Numbers without * were called inactive; [ ] = another dose, or the depositor's remark.

What do the screens show for `Cn1c(=O)oc2cc(S(=O)(=O)N3CCCC(C(=O)NC4CCCc5ccccc54)C3)ccc21` (stereo not given)?
FAK blocker: 3.5; ERb coact inh: 51.1*[fluorescence artefact?]; ERa SRC1 pot: 79.9; Mac1 fbg inh: 12.1; ERa SRC1 inh: 15.8; Mac1 fbg enh: 1.0

How did Cc1cc(C(=O)CSc2nc3ccccc3n2CCC#N)c(C)n1Cc1cccs1 do in these assays?
FAK blocker: -0.5; ERb coact inh: 19.8; ERa SRC1 pot: 273.1*; Mac1 fbg inh: -1.2; ERa SRC1 inh: 6.8; Mac1 fbg enh: 48.3

How did CCOC(=O)Cc1csc(SCC(=O)Nc2sc3c(c2C(N)=O)CCC3)n1 do in these assays?
ERb coact inh: 81.9*[fluorescence artefact?]; ERa SRC1 pot: 61.4; Mac1 fbg inh: -17.8; ERa SRC1 inh: 91.8*[fluorescence artefact?]; Mac1 fbg enh: 16.8

Results for Cc1cccc2cc(CN(Cc3ccc(F)cc3)C(=O)N3CCOCC3)c3nnnn3c12 ?
FAK blocker: -9.0; ERb coact inh: 23.0; ERa SRC1 pot: 106.5; Mac1 fbg inh: -1.9; ERa SRC1 inh: 0.3; Mac1 fbg enh: -1.6

Results for Cc1ccc(/C=C/C(=O)c2ccc(C)cc2)cc1 ?
FAK blocker: -3.1; ERb coact inh: -8.7; ERa SRC1 pot: 115.8; ERa SRC1 inh: -6.5

What do the screens show for `CNC(=O)COC(=O)c1ccc(-c2nc3ccccc3s2)s1`?
FAK blocker: -1.1; Mac1 fbg inh: 64.1*; Mac1 fbg enh: 10.6

How did O=C1Nc2ccccc2SC(c2ccccc2)C1O (stereo not given) do in these assays?
FAK blocker: 17.6; ERb coact inh: 87.9*; ERa SRC1 pot: 14.8; Mac1 fbg inh: 4.0; ERa SRC1 inh: 95.2*; Mac1 fbg enh: 57.4

What do the screens show for `COc1ccccc1-c1noc(CCC(=O)Nc2cc(C(F)(F)F)ccc2Cl)n1`?
FAK blocker: -2.4; ERb coact inh: -4.2; ERa SRC1 pot: 106.8; Mac1 fbg inh: 8.6; ERa SRC1 inh: -8.2; Mac1 fbg enh: -3.9

What do the screens show for `CSc1nc2ccccc2n1CC(=O)Nc1c(C)n(C)n(-c2ccccc2)c1=O`?
FAK blocker: 3.6; Mac1 fbg inh: 22.7; Mac1 fbg enh: -3.2

How did COc1ccc(CNC(=O)C2CC=CCC2C(=O)O)cc1OC (stereo not given) do in these assays?
FAK blocker: -3.6; ERb coact inh: 3.0; ERa SRC1 pot: 124.9; Mac1 fbg inh: 13.8; ERa SRC1 inh: -10.2; Mac1 fbg enh: -0.4

How did Cc1ccc2c(c1)CCCN2C(=O)c1ccoc1C do in these assays?
ERb coact inh: 1.0; ERa SRC1 pot: 111.7; Mac1 fbg inh: -6.6; ERa SRC1 inh: 10.7; Mac1 fbg enh: 1.0

What do the screens show for `COc1ccc2c(C)cc(SCC(=O)c3ccc4c(c3)OCO4)nc2c1`?
FAK blocker: -6.4; ERb coact inh: 12.1; ERa SRC1 pot: 300.3*[fluorescence artefact?]; Mac1 fbg inh: -2.0; ERa SRC1 inh: 16.1; Mac1 fbg enh: 3.2

What do the screens show for `O=C(CSc1ncccc1-c1nc2ccccc2[nH]1)NCc1ccco1`?
FAK blocker: 5.7; ERb coact inh: 32.1; ERa SRC1 pot: 63.4; Mac1 fbg inh: 27.6; ERa SRC1 inh: 38.8; Mac1 fbg enh: -6.5

Results for CCn1c(C)nc2cc(-c3nnc(-c4c(-c5ccccc5)noc4C)o3)ccc21 ?
FAK blocker: 4.3; ERb coact inh: -3.0; ERa SRC1 pot: 373.3*[fluorescence artefact?]; Mac1 fbg inh: -0.5; ERa SRC1 inh: -17.6; Mac1 fbg enh: -5.0

What do the screens show for `CCn1c(CCCNC(=O)c2ccc(F)cc2)nc2ccccc21`?
FAK blocker: -2.4; ERb coact inh: 6.9; ERa SRC1 pot: 269.7*; Mac1 fbg inh: -5.4; ERa SRC1 inh: -5.3; Mac1 fbg enh: 9.0

What do the screens show for `CCOC(=O)c1cnc2nc(Cc3ccccc3)[nH]n2c1=O`?
ERb coact inh: -11.8; ERa SRC1 pot: 109.9; Mac1 fbg inh: 1.9; ERa SRC1 inh: -7.4; Mac1 fbg enh: -2.3

Results for Cc1cccc(NC(=O)c2cnc3scc(C)n3c2=O)c1 ?
FAK blocker: 9.7; ERb coact inh: 17.8; ERa SRC1 pot: 335.6*[fluorescence artefact?]; ERa SRC1 inh: -4.1

How did Cc1onc(-c2ccccc2)c1C(=O)Nc1ccc(S(=O)(=O)NC2=NCCCCC2)cc1 do in these assays?
FAK blocker: 1.9; ERb coact inh: -5.0; ERa SRC1 pot: 110.4; Mac1 fbg inh: 3.7; ERa SRC1 inh: -7.2; Mac1 fbg enh: -0.5

What do the screens show for `COc1ccc(-c2cc(-c3nnc(COC(=O)CC4CC5CCC4C5)o3)c3ccccc3n2)cc1OC` (stereo not given)?
Mac1 fbg inh: -9.4; Mac1 fbg enh: 64.4

Results for Nc1nonc1NC(=O)CSc1nc2ccccc2s1 ?
FAK blocker: -1.0; ERb coact inh: 5.0; ERa SRC1 pot: 98.9; Mac1 fbg inh: 15.2; ERa SRC1 inh: -8.7; Mac1 fbg enh: 1.3

How did COc1ccccc1NC(=O)c1cccs1 do in these assays?
FAK blocker: 0.9; Mac1 fbg inh: -9.9; Mac1 fbg enh: -0.7

How did Cc1cc(C)c(C(=O)CSc2nnc(-c3ccccc3Br)o2)cc1C do in these assays?
FAK blocker: -1.1; ERb coact inh: 16.7; ERa SRC1 pot: 273.4*[fluorescence artefact?]; Mac1 fbg inh: -37.4; ERa SRC1 inh: 3.6; Mac1 fbg enh: 53.4

How did Cc1cc(C(=O)CSc2nnc(-c3ccccc3F)o2)c(C)n1Cc1cccs1 do in these assays?
FAK blocker: -2.9; ERb coact inh: 20.3; ERa SRC1 pot: 309.5*; Mac1 fbg inh: 44.9; ERa SRC1 inh: 6.0; Mac1 fbg enh: -2.2

How did COC(=O)Oc1c(Br)c(=O)oc2ccccc12 do in these assays?
FAK blocker: 1.7; ERb coact inh: 45.3; ERa SRC1 pot: 31.5; ERa SRC1 inh: 63.8*

How did N#CC(c1nc2ccccc2nc1N1CCCCC1)S(=O)(=O)c1ccc(Cl)cc1 (stereo not given) do in these assays?
ERb coact inh: 42.7; ERa SRC1 pot: 230.9*[fluorescence artefact?]; Mac1 fbg inh: 95.3; ERa SRC1 inh: 17.8; Mac1 fbg enh: -7.3

How did Cc1ccc(-n2c(=O)c(C#N)cc3c(=O)n4cccc(C)c4nc32)cc1 do in these assays?
FAK blocker: -0.5; ERb coact inh: 51.9*; ERa SRC1 pot: 140.4; Mac1 fbg inh: -8.1; ERa SRC1 inh: 62.3*; Mac1 fbg enh: 52.3

Results for Cc1cc(C)n(-c2ccc(C(=O)Nc3ccc4c(c3)OCO4)cc2)n1 ?
FAK blocker: -0.4; ERb coact inh: -1.1; ERa SRC1 pot: 87.8; Mac1 fbg inh: 4.0; ERa SRC1 inh: -5.4; Mac1 fbg enh: -0.9

How did CCCn1nc(C(=O)OCC(=O)c2ccc3c(c2)NC(=O)CO3)c2ccccc2c1=O do in these assays?
FAK blocker: -10.3; ERb coact inh: 24.4; ERa SRC1 pot: 167.0; ERa SRC1 inh: 73.3*

How did C#CCn1c(=NC(=O)c2ccc(Br)s2)sc2cccc(OC)c21 do in these assays?
FAK blocker: -406.3; ERb coact inh: 43.4; ERa SRC1 pot: 333.4*[fluorescence artefact?]; Mac1 fbg inh: 6.8; ERa SRC1 inh: 57.0*[fluorescence artefact?]; Mac1 fbg enh: 38.4

How did CC(=O)n1nc(-c2cccnc2)nc1N do in these assays?
FAK blocker: 0.2; ERb coact inh: 3.6; ERa SRC1 pot: 103.5; Mac1 fbg inh: 7.1; ERa SRC1 inh: 6.3; Mac1 fbg enh: -2.6

How did Cc1ccccc1Cn1c(CN2CCc3ccccc3C2)nc2c1c(=O)n(C)c(=O)n2C do in these assays?
FAK blocker: 7.8; ERb coact inh: 96.8*[fluorescence artefact?]; ERa SRC1 pot: 109.2; ERa SRC1 inh: 3.4
